Values joined by “and” are separate entries in the source; they are usually repeats but may differ in a detail not shown here. Equal entries are not always repeated. The campaign covered roughly 5,500 compounds. About 2,000 (36%) were called active. About 18% were inconclusive and are not listed. No stated cut-off is given here; in the data, active means normalized growth mostly below about 0.91 (no sharp cut-off); inconclusive means no clear call, values can overlap the other calls; inactive means mostly above about 0.92. This is one part of the list.
Assay: chemical genetic growth profiling, strain panel (AID 1159580);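 further: tested at 20 µM; growth read once vehicle control cultures reached saturation at 30 °C; 1 = growth at the plate median or of vehicle wells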
Conditions: S. cerevisiae deletion strains, growth OD

**Q.** For `CC(C)c1ccc2c(c1)CCC1[C@](C)(CN)CCC[C@]21C` (stereo partly specified), which normalized growth (locus YAL013W, strain DEP1, stronger effect = lower value) is on record?
**A.** Its normalized growth is 0.598 (active).

**Q.** And the normalized growth (locus YAL021C, strain ccr4, stronger effect = lower value)?
**A.** The normalized growth was 0.819 (active).

**Q.** And the normalized growth (locus YAL026C, strain drs2, stronger effect = lower value)?
**A.** Its normalized growth is 0.0819 (active).

**Q.** And the normalized growth (locus YAL030W, strain snc1, stronger effect = lower value)?
**A.** Its normalized growth is 1.01 (inactive).

**Q.** What about the normalized growth (locus YBL061C, strain skt5, stronger effect = lower value) of the same compound?
**A.** The normalized growth was 1.01 (inactive).

**Q.** And the normalized growth (locus YBR009C, strain hhf1, stronger effect = lower value)?
**A.** The normalized growth was 0.927 (inactive).

**Q.** What about the normalized growth (locus YBR021W, strain FUR4, stronger effect = lower value) of the same compound?
**A.** The normalized growth was 0.392 (active).

**Q.** And the normalized growth (locus YBR023C, strain chs3, stronger effect = lower value)?
**A.** Its normalized growth is 0.947 (inactive).

**Q.** What about the normalized growth (locus YBR171W, strain sec66, stronger effect = lower value) of the same compound?
**A.** The normalized growth was 1.02 (inactive).

**Q.** What about the normalized growth (locus YBR229C, strain ROT2, stronger effect = lower value) of the same compound?
**A.** The normalized growth was 0.925 (inactive).

**Q.** And the normalized growth (locus YBR231C, strain swc5, stronger effect = lower value)?
**A.** Its normalized growth is 0.974 (inactive).

**Q.** What about the normalized growth (locus YBR279W, strain paf1, stronger effect = lower value) of the same compound?
**A.** The normalized growth was 0.976 (inactive).

**Q.** And the normalized growth (locus YCL011C, strain gbp2, stronger effect = lower value)?
**A.** Its normalized growth is 0.942 (inactive).

**Q.** And the normalized growth (locus YCL016C, strain dcc1, stronger effect = lower value)?
**A.** The normalized growth was 0.952 (inactive).

**Q.** What about the normalized growth (locus YCL029C, strain bik1, stronger effect = lower value) of the same compound?
**A.** Its normalized growth is 0.652 (active).

**Q.** And the normalized growth (locus YCL061C, strain MRC1, stronger effect = lower value)?
**A.** The normalized growth was 0.983 (inactive).

**Q.** And the normalized growth (locus YCL069W, strain vba3, stronger effect = lower value)?
**A.** Its normalized growth is 1 (inactive).

**Q.** What about the normalized growth (locus YCR088W, strain abp1, stronger effect = lower value) of the same compound?
**A.** The normalized growth was 1.01 (inactive).

**Q.** What about the normalized growth (locus YDL005C, strain med2, stronger effect = lower value) of the same compound?
**A.** Its normalized growth is 1.03 (inactive).

**Q.** And the normalized growth (locus YDL035C, strain GPR1, stronger effect = lower value)?
**A.** The normalized growth was 0.253 (active).

**Q.** What about the normalized growth (locus YDL040C, strain nat1, stronger effect = lower value) of the same compound?
**A.** Its normalized growth is 1.01 (inactive).

**Q.** What about the normalized growth (locus YDL074C, strain BRE1, stronger effect = lower value) of the same compound?
**A.** The normalized growth was 0.45 (active).

**Q.** And the normalized growth (locus YDL101C, strain DUN1, stronger effect = lower value)?
**A.** The normalized growth was 0.199 (active).

**Q.** What about the normalized growth (locus YDL134C, strain PPH21, stronger effect = lower value) of the same compound?
**A.** The normalized growth was 0.486 (active).

**Q.** What about the normalized growth (locus YDL185W, strain tfp1, stronger effect = lower value) of the same compound?
**A.** Its normalized growth is 0.88 (active).

**Q.** And the normalized growth (locus YDL192W, strain arf1, stronger effect = lower value)?
**A.** The normalized growth was 0.0814 (active).

**Q.** And the normalized growth (locus YDR001C, strain nth1, stronger effect = lower value)?
**A.** Its normalized growth is 1.02 (inactive).

**Q.** What about the normalized growth (locus YDR069C, strain doa4, stronger effect = lower value) of the same compound?
**A.** The normalized growth was 0.839 (active).

**Q.** And the normalized growth (locus YDR101C, strain arx1, stronger effect = lower value)?
**A.** The normalized growth was 0.13 (active).

**Q.** And the normalized growth (locus YDR137W, strain rgp1, stronger effect = lower value)?
**A.** Its normalized growth is 1.03 (inactive).

**Q.** What about the normalized growth (locus YDR150W, strain NUM1, stronger effect = lower value) of the same compound?
**A.** Its normalized growth is 0.786 (active).

**Q.** What about the normalized growth (locus YDR159W, strain sac3, stronger effect = lower value) of the same compound?
**A.** Its normalized growth is 1.02 (inactive).

**Q.** And the normalized growth (locus YDR162C, strain NBP2, stronger effect = lower value)?
**A.** Its normalized growth is 0.0633 (active).

**Q.** What about the normalized growth (locus YDR195W, strain ref2) of the same compound?
**A.** The normalized growth was 1.1 (inactive).

**Q.** And the normalized growth (locus YDR297W, strain sur2, stronger effect = lower value)?
**A.** The normalized growth was 0.992 (inactive).

**Q.** And the normalized growth (locus YDR318W, strain mcm21, stronger effect = lower value)?
**A.** The normalized growth was 0.457 (active).

**Q.** What about the normalized growth (locus YDR334W, strain swr1, stronger effect = lower value) of the same compound?
**A.** The normalized growth was 1.01 (inactive).

**Q.** What about the normalized growth (locus YDR335W, strain msn5, stronger effect = lower value) of the same compound?
**A.** The normalized growth was 0.969 (inactive).

**Q.** What about the normalized growth (locus YDR388W, stronger effect = lower value) of the same compound?
**A.** The normalized growth was 0.284 (active).

**Q.** And the normalized growth (locus YDR392W, strain spt3, stronger effect = lower value)?
**A.** The normalized growth was 0.5 (active).

**Q.** And the normalized growth (locus YDR502C, strain sam2, stronger effect = lower value)?
**A.** The normalized growth was 0.0848 (active).

**Q.** And the normalized growth (locus YEL003W, strain gim4, stronger effect = lower value)?
**A.** The normalized growth was 0.927 (inactive).

**Q.** What about the normalized growth (locus YEL037C, strain rad23, stronger effect = lower value) of the same compound?
**A.** Its normalized growth is 1.01 (inactive).

**Q.** And the normalized growth (locus YEL061C, strain CIN8 (second series), stronger effect = lower value)?
**A.** The normalized growth was 1.01 (inactive).

**Q.** And the normalized growth (locus YEL061C, strain CIN8, stronger effect = lower value)?
**A.** The normalized growth was 0.65 (active).

**Q.** What about the normalized growth (locus YER015W, strain faa2, stronger effect = lower value) of the same compound?
**A.** Its normalized growth is 0.951 (inactive).

**Q.** And the normalized growth (locus YER016W, strain bim1, stronger effect = lower value)?
**A.** Its normalized growth is 1.02 (inactive).

**Q.** What about the normalized growth (locus YER110C, stronger effect = lower value) of the same compound?
**A.** The normalized growth was 0.684 (active).

**Q.** And the normalized growth (locus YER111C, strain swi4, stronger effect = lower value)?
**A.** Its normalized growth is 1.03 (inactive).

**Q.** And the normalized growth (locus YER155C, strain BEM2 (second series), stronger effect = lower value)?
**A.** The normalized growth was 0.367 (active).

**Q.** And the normalized growth (locus YER167W, strain BCK2, stronger effect = lower value)?
**A.** Its normalized growth is 0.661 (active).

**Q.** And the normalized growth (locus YFR010W, strain ubp6, stronger effect = lower value)?
**A.** The normalized growth was 0.811 (active).

**Q.** And the normalized growth (locus YGL078C, strain dbp3, stronger effect = lower value)?
**A.** The normalized growth was 0.906 (active).

**Q.** What about the normalized growth (locus YGL086W, strain mad1, stronger effect = lower value) of the same compound?
**A.** The normalized growth was 0.167 (active).

**Q.** What about the normalized growth (locus YGL167C, strain pmr1, stronger effect = lower value) of the same compound?
**A.** The normalized growth was 1.01 (inactive).

**Q.** And the normalized growth (locus YGL173C, strain kem1, stronger effect = lower value)?
**A.** The normalized growth was 0.971 (inactive).

**Q.** And the normalized growth (locus YGL227W, strain vid30, stronger effect = lower value)?
**A.** Its normalized growth is 1.02 (inactive).

**Q.** And the normalized growth (locus YGL240W, strain doc1, stronger effect = lower value)?
**A.** Its normalized growth is 0.959 (inactive).

**Q.** And the normalized growth (locus YGL248W, strain PDE1, stronger effect = lower value)?
**A.** Its normalized growth is 0.368 (active).

**Q.** And the normalized growth (locus YGL253W, strain hxk2, stronger effect = lower value)?
**A.** The normalized growth was 0.973 (inactive).

**Q.** And the normalized growth (locus YGR078C, strain PAC10, stronger effect = lower value)?
**A.** The normalized growth was 0.334 (active).

**Q.** And the normalized growth (locus YGR135W, strain pre9, stronger effect = lower value)?
**A.** The normalized growth was 0.117 (active).

**Q.** What about the normalized growth (locus YGR229C, strain SMI1, stronger effect = lower value) of the same compound?
**A.** Its normalized growth is 0.0707 (active).

**Q.** What about the normalized growth (locus YGR252W, strain gcn5, stronger effect = lower value) of the same compound?
**A.** The normalized growth was 0.174 (active).

**Q.** What about the normalized growth (locus YHR013C, strain ard1, stronger effect = lower value) of the same compound?
**A.** Its normalized growth is 0.886 (inactive).

**Q.** And the normalized growth (locus YHR027C, strain rpn1, stronger effect = lower value)?
**A.** The normalized growth was 1.02 (inactive).

**Q.** What about the normalized growth (locus YHR030C, strain SLT2, stronger effect = lower value) of the same compound?
**A.** The normalized growth was 0.183 (active) and 0.967 (inactive).

**Q.** What about the normalized growth (locus YHR079C, strain IRE1 (second series), stronger effect = lower value) of the same compound?
**A.** Its normalized growth is 0.646 (active).

**Q.** And the normalized growth (locus YHR079C, strain IRE1, stronger effect = lower value)?
**A.** The normalized growth was 0.964 (inactive).

**Q.** And the normalized growth (locus YHR094C, strain hxt1, stronger effect = lower value)?
**A.** The normalized growth was 0.949 (inactive).

**Q.** And the normalized growth (locus YHR129C, strain ARP1, stronger effect = lower value)?
**A.** Its normalized growth is 0.701 (active).

**Q.** And the normalized growth (locus YHR142W, strain chs7, stronger effect = lower value)?
**A.** The normalized growth was 0.89 (inactive).

**Q.** What about the normalized growth (locus YHR200W, strain rpn10, stronger effect = lower value) of the same compound?
**A.** Its normalized growth is 0.162 (active).

**Q.** What about the normalized growth (locus YIL066C, strain RNR3, stronger effect = lower value) of the same compound?
**A.** The normalized growth was 0.34 (active).

**Q.** And the normalized growth (locus YIL073C, strain SPO22, stronger effect = lower value)?
**A.** The normalized growth was 0.147 (active).

**Q.** And the normalized growth (locus YIL125W, strain kgd1, stronger effect = lower value)?
**A.** The normalized growth was 0.961 (inactive).

**Q.** And the normalized growth (locus YIR030C, strain dcg1, stronger effect = lower value)?
**A.** Its normalized growth is 0.19 (active).

**Q.** What about the normalized growth (locus YJL092W, strain hpr5, stronger effect = lower value) of the same compound?
**A.** The normalized growth was 0.991 (inactive).

**Q.** And the normalized growth (locus YJL095W, strain BCK1 (second series), stronger effect = lower value)?
**A.** The normalized growth was 0.995 (inactive).

**Q.** And the normalized growth (locus YJL095W, strain BCK1, stronger effect = lower value)?
**A.** The normalized growth was 0.108 (active) and 0.995 (inactive).

**Q.** What about the normalized growth (locus YJL115W, strain asf1, stronger effect = lower value) of the same compound?
**A.** The normalized growth was 1.01 (inactive).

**Q.** What about the normalized growth (locus YJL129C, strain trk1, stronger effect = lower value) of the same compound?
**A.** The normalized growth was 0.954 (inactive).

**Q.** And the normalized growth (locus YJL134W, strain LCB3, stronger effect = lower value)?
**A.** Its normalized growth is 0.987 (inactive).

**Q.** What about the normalized growth (locus YJL154C, strain vps35, stronger effect = lower value) of the same compound?
**A.** The normalized growth was 1.02 (inactive).

**Q.** What about the normalized growth (locus YJL164C, strain tpk1, stronger effect = lower value) of the same compound?
**A.** Its normalized growth is 0.931 (inactive).

**Q.** And the normalized growth (locus YJL166W, strain qcr8, stronger effect = lower value)?
**A.** The normalized growth was 0.894 (active).

**Q.** And the normalized growth (locus YJL168C, strain set2, stronger effect = lower value)?
**A.** The normalized growth was 0.714 (active).

**Q.** And the normalized growth (locus YJL187C, strain SWE1 (second series), stronger effect = lower value)?
**A.** The normalized growth was 0.243 (active).

**Q.** And the normalized growth (locus YJR043C, strain POL32, stronger effect = lower value)?
**A.** The normalized growth was 0.635 (active).

**Q.** And the normalized growth (locus YJR066W, strain TOR1, stronger effect = lower value)?
**A.** Its normalized growth is 0.919 (inactive).

**Q.** What about the normalized growth (locus YJR075W, strain HOC1, stronger effect = lower value) of the same compound?
**A.** Its normalized growth is 0.392 (active).
